Laboratory results taken from the supplement of paper PMC13380429.

Assays:
[1] = system: Vero E6 infected with SARS-CoV-2; experiment: morphology score (similarity to uninfected cells); higher = more like uninfected cells; settings: 24 h
[2] = system: Vero E6 infected with SARS-CoV-2; experiment: SARS-CoV-2 infection rate relative to infected DMSO; higher = more infection, active = 60 or less; settings: 24 h

Row | SMILES | morphology score [1] | SARS-CoV-2 infection rate [2]
1 | C=CC(=O)Nc1cccc(C)c1Nc1ncc2cc(-c3c(Cl)c(OC)cc(OC)c3Cl)ccc2n1 (10 µM) | 0.567 | 67% (inactive)
2 | CCCC[C@H](NC(=O)[C@@H]1[C@@H]2[C@H](CN1C(=O)[C@@H](NC(=O)NC1(CS(=O)(=O)C(C)(C)C)CCCCC1)C(C)(C)C)C2(C)C)C(=O)C(=O)NC1CC1 [narlaprevir] (10 µM) | 0.157 | 111% (inactive)
3 | CCOC(=O)C1=C(COCCN)NC(C)=C(C(=O)OC)C1c1ccccc1Cl (stereo unspecified) [amlodipine] (10 µM) | 0.697 | 47% (active)
4 | N#Cc1ccc(N2CCN(C(=O)COc3ccc4[nH]cc(CCN)c4c3)CC2)cc1 [donitriptan] (10 µM) | -0.0047 | 100% (inactive)
5 | NS(=O)(=O)NCCNc1nonc1/C(=N/O)Nc1ccc(F)c(Br)c1 (10 µM) | 0.162 | 112% (inactive)
6 | CN(c1ccccc1CNc1nc(Nc2ccc3c(c2)CC(=O)N3)ncc1C(F)(F)F)S(C)(=O)=O (10 µM) | 0.0447 | 114% (inactive)
7 | O=C1c2ccccc2-c2c(NCCc3ccccc3)c(=O)[nH]c3cccc1c23 (10 µM) | -0.00844 | 112% (inactive)
8 | CCc1cc2c(s1)-n1c(C)nnc1CN=C2c1ccccc1Cl [etizolam] (10 µM) | -0.0349 | 103% (inactive)
9 | CN(C)C(=O)Nc1cccc(-c2ccc(N(C)C)cc2)c1 [atglistatin] (10 µM) | 0.11 | 98% (inactive)
10 | O=C(Nc1ccc(OC(F)(F)F)cc1)c1sccc1NCc1ccnc2ccccc12 (10 µM) | 0.0678 | 90% (inactive)
11 | O=c1ncn2nc(Sc3ccc(F)cc3F)ccc2c1-c1c(Cl)cccc1Cl (10 µM) | -0.049 | 108% (inactive)
12 | c1ccc(OCc2ccc(CCCN3CCOCC3)cc2)cc1 [fomocaine] (10 µM) | -0.0235 | 106% (inactive)
13 | O=C(OCCO)c1ccccc1O [2-hydroxyethyl-salicylate] (10 µM) | -0.198 | 108% (inactive)
14 | O=c1c2ccccc2[se]n1-c1ccccc1 [Ebselen] (10 µM) | 0.34 | 84.5% (inactive)
15 | S=C(NC1CCCCC1)N1CCC(c2cnc[nH]2)CC1 [thioperamide] (10 µM) | 0.083 | 96.5% (inactive)
16 | Cc1nc(C)c(C)nc1C [chuanxiongzine] (10 µM) | -0.146 | 118% (inactive)
17 | COC(=O)[C@@H]1[C@H]2C[C@H]3c4[nH]c5ccccc5c4CCN3C[C@@H]2CC[C@@H]1O [yohimbine] (10 µM) | 0.0665 | 109% (inactive)
18 | Cc1ccc(-c2cn3c4c(sc3n2)CCCC4)cc1 [pifithrin-cyclic] (10 µM) | -0.115 | 106% (inactive)
19 | COC(=O)Nc1ccc(-c2nc(N3CCOCC3)c3cnn(C4CCN(C(=O)OC)CC4)c3n2)cc1 (0.833333 µM) | 0.00734 | 120% (inactive)
20 | O=C(NCC1CCCCN1)c1cc(OCC(F)(F)F)ccc1OCC(F)(F)F (stereo unspecified) [flecainide] (10 µM) | 0.193 | 87.5% (inactive)
21 | CCCCCCCCCCCCCCCCCCOP(=O)([O-])OC1CC[N+](C)(C)CC1 [perifosine] (10 µM) | 0.116 | 104% (inactive)

Row | SMILES | morphology score [1] | SARS-CoV-2 infection rate [2]
22 | Clc1ccc(C(Cn2ccnc2)OCc2csc3c(Cl)cccc23)c(Cl)c1 (stereo unspecified) [sertaconazole] (10 µM) | 0.201 | 104% (inactive)
23 | COc1ccc(-c2nc(-c3ccc(-c4cccc(Cl)c4)o3)[nH]c2-c2ccc(OC)cc2)cc1 [neurodazine] (10 µM) | 0.198 | 70% (inactive)
24 | COc1cc2c(cc1OC)C1CC(=O)C(CC(C)C)CN1CC2 (stereo unspecified) [tetrabenazine] (10 µM) | 0.159 | 102% (inactive)
25 | COc1cc2c(Oc3ccc(NC(=O)C4(C(=O)Nc5ccc(F)cc5)CC4)cc3F)ccnc2cc1OCCCN1CCOCC1 [foretinib] (10 µM) | 0.152 | 106% (inactive)
26 | Cc1ccsc1/C=C/C1=NCCCN1C [morantel] (10 µM) | -0.00401 | 99.5% (inactive)
27 | O=C(OC(C(F)(F)F)C(F)(F)F)N1CCC(C(O)(c2ccc3c(c2)OCO3)c2ccc3c(c2)OCO3)CC1 (10 µM) | 0.159 | 93.5% (inactive)
28 | O=C1C(=O)N(Cc2ccc(Cl)c(Cl)c2)c2ccccc21 [apoptosis-activator-II] (10 µM) | 0.0389 | 104% (inactive)
29 | Cn1c(-c2ccccc2)nnc1S(C)(=O)=O (10 µM) | 0.268 | 86.5% (inactive)
30 | CCN1CCCC1=O [1-ethyl-2-pyrrolidone] (10 µM) | 0.128 | 104% (inactive)
31 | COc1cc(C)c(/C=C/C(C)=C/C=C/C(C)=C/C(=O)O)c(C)c1C [acitretin] (10 µM) | -0.0971 | 116% (inactive)
32 | N=C(N)c1cc2ccc(OC(=O)c3cccs3)cc2s1 (10 µM) | 0.578 | 76% (inactive)
33 | N[C@@H](Cc1cc(-c2ccc(Cl)cc2Cl)cc(CP(=O)(O)O)c1O)C(=O)O (10 µM) | -0.167 | 107% (inactive)
34 | CC(=O)Nc1ccc(O)cc1 [paracetamol] (10 µM) | -0.0685 | 103% (inactive)
35 | C[C@]12CC[C@@H]3c4ccc(OC(=O)N(CCCl)CCCl)cc4CC[C@H]3[C@@H]1CC[C@@H]2OP(=O)(O)O [estramustine-phosphate] (10 µM) | 0.0729 | 100% (inactive)
36 | CCCCN1[C@@H]2CC[C@H]1C[C@@H](OC(c1ccc(F)cc1)c1ccc(F)cc1)C2 (0.833333 µM) | 0.0455 | 86% (inactive)
37 | Cc1cccc(C(C)c2c[nH]cn2)c1C (stereo unspecified) [medetomidine] (10 µM) | -0.0614 | 102% (inactive)
38 | c1ccc(CNc2ncnc3[nH]cnc23)cc1 [6-benzylaminopurine] (10 µM) | 0.186 | 99% (inactive)
39 | CCCCCCCCCCCCCC(=O)OC(C)C [isopropyl-myristate] (10 µM) | 0.235 | 95.5% (inactive)
40 | NC[C@H](O)c1ccc(O)c(O)c1 [norepinephrine] (10 µM) | -0.067 | 109% (inactive)
41 | Cc1cc(OCCCS(C)(=O)=O)cc(C)c1-c1cccc(COc2ccc3c(c2)OC[C@H]3CC(=O)O)c1 (10 µM) | 0.0278 | 108% (inactive)
42 | CC(C(=O)O)c1ccc2c(c1)CC(=O)c1ccccc1S2 (stereo unspecified) [zaltoprofen] (10 µM) | 0.241 | 104% (inactive)

Row | SMILES | morphology score [1] | SARS-CoV-2 infection rate [2]
43 | COc1cc(NC(=O)c2ccc(-c3ccc(Cl)cc3)o2)cc(OC)c1 (10 µM) | 0.0298 | 112% (inactive)
44 | CC1=NN(c2ccccc2)C(=O)C1 [edaravone] (10 µM) | 0.127 | 101% (inactive)
45 | Cn1cc(C(F)(F)F)nc1-c1ccc(OCC(O)CNCCOc2ccc(O)c(C(N)=O)c2)cc1 (stereo unspecified) (10 µM) | -0.123 | 112% (inactive)
46 | O=C(O)CCCN1C(=O)c2cccc3cccc(c23)C1=O [isodibut] (10 µM) | 0.205 | 104% (inactive)
47 | CC(C)=CCC/C(C)=C/CNCCNC1C2CC3CC(C2)CC1C3 (stereo unspecified) (10 µM) | 0.122 | 94.5% (inactive)
48 | O=C(O)/C=C/c1ccc(O)cc1 [naringeninic-acid] (10 µM) | 0.0231 | 102% (inactive)
49 | CC(C)(C)c1ccc(C(=O)Nc2cn3cc(-n4ccnc4)ccc3n2)cc1 (10 µM) | -0.0468 | 100% (inactive)
50 | COC1=C(OC)C(=O)C(CCCCCCCCCCO)=C(C)C1=O [idebenone] (10 µM) | -0.0056 | 92.5% (inactive)
51 | COc1cc2c(cc1OCCCN1CCCC1)N=C(N)C21CCC1 (10 µM) | 0.0229 | 106% (inactive)
52 | CN(C)CC[C@@H](c1ccc(Cl)cc1)c1ccccn1 [chlorphenamine] (10 µM) | 0.0978 | 97.8% (inactive)
53 | OCCNC1CCCc2c1[nH]c1ccc(-c3ccccc3)cc21 (stereo unspecified) [casin] (0.833333 µM) | 0.105 | 102% (inactive)
54 | O=C1/C(=C/c2ccccc2)C[C@@]2(O)[C@H]3Cc4ccc(O)c5c4[C@@]2(CCN3CC2CC2)[C@H]1O5 (0.833333 µM) | 0.732 | 23.5% (active)
55 | Cc1nc2cnc3ccc(C#Cc4cccnc4)cc3c2n1-c1ccc(C(C)(C)C#N)cc1 (10 µM) | 0.114 | 109% (inactive)
56 | Cc1c(CN2CCN(C(=O)[C@H](C)O)CC2)sc2c(N3CCOCC3)nc(-c3cnc(N)nc3)nc12 (10 µM) | -0.0562 | 113% (inactive)
57 | Cc1cc(O)cc2c1O[C@](C)(CCC[C@H](C)CCC[C@H](C)CCCC(C)C)CC2 [D-delta-tocopherol] (10 µM) | -0.14 | 112% (inactive)
58 | C[C@@H]1[C@H](O)[C@@H](C)/C=C/C=C/C=C/C=C/C=C/C=C/C=C/[C@H](O[C@@H]2O[C@H](C)[C@@H](O)[C@H](N)[C@@H]2O)C[C@@H]2O[C@](O)(C[C@@H](O)C[C@@H](O)[C@H](O)CC[C@@H](O)C[C@@H](O)CC(=O)O[C@H]1C)C[C@H](O)[C@H]2C(=O)O [amphotericin-b] (10 µM) | 0.132 | 107% (inactive)
59 | NCCCS(=O)(=O)O [tramiprosate] (10 µM) | 0.072 | 104% (inactive)
60 | CC(=O)Nc1cccc(Nc2ncnc(N3CCC(OCc4ccc(OC(F)(F)F)cc4)CC3)n2)c1C (10 µM) | 0.184 | 110% (inactive)
61 | O=C(/C=C\n1cnc(-c2cc(C(F)(F)F)cc(C(F)(F)F)c2)n1)N1CC(F)(F)C1 (10 µM) | -0.303 | 116% (inactive)
62 | C[C@@H]1COCCN1c1cc(=O)n2c(n1)N(Cc1cncc(Cl)c1)[C@H](C(F)(F)F)CC2 (0.833333 µM) | 0.55 | 70% (inactive)
63 | O=C(O)c1ccccc1 [benzoic-acid] (10 µM) | 0.0363 | 110% (inactive)
